# DRV1 agonist – GPR32 (DRV1) agonism, beta-arrestin recruitment. O75388. CHO-K1 GPR32 beta-arrestin PathHunter luminescence, 90 min; zero percent set by DMSO-only wells. activation, % at 76.9 µM. hit rate 2.5% among 48,000. AID 1346428;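 active = activation of at least 60% and not above a set upper limit, about 1 call in 100 departs from these limits; inconclusive = activation of 40% to 60%, or above that upper limit; inactive = activation under 40%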; also: 0% is about no effect
# Target sequence (O75388 whole entry, looked up): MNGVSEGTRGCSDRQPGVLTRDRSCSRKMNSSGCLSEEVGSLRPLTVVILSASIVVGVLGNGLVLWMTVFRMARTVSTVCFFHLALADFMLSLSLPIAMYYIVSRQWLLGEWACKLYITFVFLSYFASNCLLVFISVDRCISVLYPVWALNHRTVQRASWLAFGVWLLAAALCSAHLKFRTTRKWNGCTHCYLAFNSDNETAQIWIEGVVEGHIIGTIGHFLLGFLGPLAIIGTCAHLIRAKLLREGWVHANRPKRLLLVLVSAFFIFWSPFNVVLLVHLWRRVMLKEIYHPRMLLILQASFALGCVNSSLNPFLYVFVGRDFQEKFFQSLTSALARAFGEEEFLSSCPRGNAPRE
#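 Readings come from a cell-based beta-arrestin complementation format: CHO-K1 GPR32 stable cells (2,500/well) treated 90 min with compounds, then beta-Gal substrate added for 1 h before chemiluminescence imaging.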
# B2AR arrestin ag – beta-arrestin recruitment by human beta2-adrenergic receptor ligands. AID 1347077. Potency, µM (titrated, usually from 46.1 µM), actives largely listed as activators. P07550. HTLA Tango cells, beta-arrestin recruitment, luciferase luminescence, 18 h. 44,000 tested, under 10 active;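 also: potency is read from the fitted curve at half-maximal effect; 0% = DMSO and full agonism = EC100 isoproterenol or metaproterenol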
# Target sequence (P07550 whole entry, looked up): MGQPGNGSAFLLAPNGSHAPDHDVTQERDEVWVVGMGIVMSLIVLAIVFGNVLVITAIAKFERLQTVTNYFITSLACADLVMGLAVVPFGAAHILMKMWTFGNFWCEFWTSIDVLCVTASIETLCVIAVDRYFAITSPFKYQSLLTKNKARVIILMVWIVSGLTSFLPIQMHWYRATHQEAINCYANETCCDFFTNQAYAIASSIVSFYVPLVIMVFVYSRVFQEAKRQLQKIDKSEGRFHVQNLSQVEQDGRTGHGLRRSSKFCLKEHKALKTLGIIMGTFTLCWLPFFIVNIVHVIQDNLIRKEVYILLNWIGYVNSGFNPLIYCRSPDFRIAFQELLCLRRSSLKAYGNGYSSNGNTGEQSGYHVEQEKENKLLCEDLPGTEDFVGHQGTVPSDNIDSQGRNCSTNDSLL
#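 Luminescence read-out: arrestin recruitment to recombinant beta2-AR releases tTA, inducing luciferase. Cells exposed 18 hr at 37 degrees C to up to 46 microM compound; %Activity from corrected signal, concentration-response curves classified by r2, magnitude and efficacy.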
# HTT-AS promoter – activators of huntingtin-antisense promoter activity. HEK293 HTT-AS promoter firefly luciferase reporter, 24 h; response scale: percent change from vehicle, -100% = no light. Potency, µM (series often up to 57.5 µM), without a hit: at the top dose activity change, positive = activation, actives largely listed as activators. hit rate 0.24% among 48,000. AID 1508624; also: potency is read from the fitted curve at half-maximal effect; nearly all actives have a fitted effect of over 55% in size
#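 Firefly luciferase readout (Dual-Glo, 10 min RT) after 24 h, 37 °C compound exposure (final up to 57.5 uM) of HEK293 reporter cells cultured 24 h beforehand; PTC124 at 50 uM final as control inhibitor; activity scaled vehicle 0%, zero RLU -100%.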
# GALK inh – GALK (human) enzyme inhibition; recombinant GALK, Kinase-Glo ATP luminescence, 1 h; Potency, µM (top dose mostly 57.5 µM), without a hit: at the top dose activity, negative = inhibition, most hits filed as inhibitors; 44,000 tested, under 10 active; AID 1347072;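 also: plate controls were full GALK reaction for no effect and reaction lacking GALK for full effect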
#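 Human GALK (5 nM) was incubated with 35 uM ATP and 100 uM galactose in 20 mM HEPES pH 8.0 with MgCl2, NaCl, DTT and BSA for 1 h at room temperature. Remaining ATP was measured by Kinase-Glo Plus luminescence.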
# HTT promoter inh – HTT promoter inhibition | HEK293 HTT promoter firefly luciferase reporter, 24 h | Potency, µM (series often up to 57.5 µM), for inactives: top-dose activity change, negative = inhibition, actives largely listed as inhibitors | hit rate 0.93% among 48,000 | AID 1508623; also: potency is read from the fitted curve at half-maximal effect; nearly all actives have a fitted effect of over 50% in size
#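 HEK293 luciferase promoter-reporter cells (2,500/well) plated 24 h, then compounds added at up to 57.5 uM final for 24 h at 37 °C. Firefly luminescence by Dual-Glo, normalized to vehicle (0%) and zero RLU (-100%).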
# PTAP-TSG101 blk – TSG101-PTAP interaction inhibition, HIV-1 budding; Q99816; Fluorescence polarization, FITC-PTAP peptide/Tsg101, 20 min; Potency, µM (highest dose often 115 µM), most hits filed as inhibitors; 44,000 tested, under 10 active; AID 1347069; also: potency is read from the fitted curve at half-maximal effect; 0% is about no effect
#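 qHTS FP binding, 20 min r.t.: 10 uM Tsg101 domain + 50 nM FITC-PTAP peptide, pH 7.5 HEPES buffer with TCEP and EDTA.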
# Numbers without * were called inactive; i = inactive; u = inconclusive; x = not tested or not shown; [ ] = remark or other dose. The list is not random: actives were taken first. Their share in the collection is about 3.7%. Unless noted, calls follow the shape of the dose curve; as a rule, active = well fitted curve in the direction sought with a large enough effect; inconclusive = small, poorly fitted or top-dose-only effect, or another doubt; inactive = no such curve, though single readings can be large; an effect the other way counts as inactive or inconclusive.
SMILES,DRV1 agonist,B2AR arrestin ag,HTT-AS promoter,GALK inh,HTT promoter inh,PTAP-TSG101 blk
Cc1ccc(C)c(Nc2nn3c(=O)c4ccc(C(=O)NCCc5ccccc5)cc4nc3s2)c1,74.1*,i,-3.0%,0.2%,7.6%,i
COc1cccc2cc(-c3nc4ccc(C)cc4[nH]3)c(=O)oc12,12.3,i,0.316µM*,0.0%,63.4%,i
COCCn1ccc2c(OCC(=O)Nc3cccc(C(F)(F)F)c3)cccc2c1=O,u,i,-21.2%,0.3%,u,i
COc1ccc(NC(=O)CSc2ccc(-c3cccs3)nn2)cc1,112.0*,i,-1.0%,-1.1%,9.5%,i
Cc1ccc(C(=O)NCC(c2ccc3c(c2)OCO3)N2CCN(c3ccc(F)cc3)CC2)cc1 (stereo not drawn),-31.7,i,-39.8%,0.2%,22.4µM*,i
CCCOCc1cc(CN2CCN(c3cccc(Cl)c3)CC2)c(O)c2ncccc12,-7.3,u,-38.0%,-1.4%,8.91µM*,i
CCCS(=O)(=O)c1c(S(=O)(=O)CCC)c2cc(C(C)(C)C)ccn2c1C(=O)c1ccccc1,-16.6,i,-83.6%,-2.2%,25.1µM*,i
COc1ccccc1Nc1nn2c(=O)c3ccc(C(=O)NCCc4ccccc4)cc3nc2s1,11.4,i,-73.3%,0.2%,7.08µM*,i
O=C(N/N=C/c1ccccc1O)c1ccncc1,95.9*,x,-16.0%,x,-24.5%,x
CCO[C@H](Cc1ccc(OCCc2ccc(OS(C)(=O)=O)cc2)cc1)C(=O)O,75.6*,x,1.4%,x,11.7%,x
Cn1ccc2c(OCC(=O)Nc3ccc([N+](=O)[O-])cc3)cccc2c1=O,2.0,i,-33.5%,2.7%,-33.2%,i
COC(=O)c1ccc(NC(C)=O)cc1OC,-10.5,x,-5.2%,x,-2.2%,x
COc1ccccc1Nc1nn2c(=O)c3ccc(C(=O)NCCC4=CCCCC4)cc3nc2s1,29.9,i,-87.9%,3.7%,10µM*,i
Cc1ccc(S(=O)(=O)N(CC(O)Cn2c3ccccc3c3ccccc32)c2cccc(C(N)=O)c2)cc1 (stereo not drawn),85.6*,i,-50.9%,-1.2%,u,i
CO[C@@]1(NC(=O)C(C(=O)O)c2ccc(O)cc2)C(=O)N2C(C(=O)O)=C(CSc3nnnn3C)CO[C@@H]21 (stereo partly drawn),63.0*,x,7.1%,x,15.7%,x
CCOC(=O)C1CCN(C(=O)Cn2nc(CC)n3c(cc4sccc43)c2=O)CC1,-3.8,i,-78.2%,10.6%,2.82µM*,i
CCOc1ccn(-c2ccc(F)cc2)c(=O)c1C(=O)Nc1ccc(Oc2ccnc(N)c2Cl)c(F)c1,x,x,-16.3%,x,-9.3%,x
COc1ccc(-c2cc(-c3ccccc3)nc(SCC(=O)Nc3ccccc3F)c2C#N)cc1,-2.7,i,-2.9%,9.4%,-5.9%,i
COc1cc(Cl)c(NS(=O)(=O)c2ccc(-c3coc(C)n3)cc2)c(OC)c1,82.6*,i,-52.5%,2.3%,u,i
COc1ccc(NS(=O)(=O)c2ccc(NS(=O)(=O)c3ccc4c(c3)OCCO4)cc2)cc1,68.3*,i,-29.2%,-0.1%,-29.0%,i
COC(=O)c1ccccc1NC(=O)Cn1c(=O)cc(C)c2c(C)nn(C)c21,-7.2,i,-26.0%,-0.4%,u,i
O=c1c2cc3c(cc2nc2sc(Nc4ccccc4)nn12)OCO3,-3.8,i,u,-5.6%,39.6%,i
NC1=N[C@@]2(c3cc(NC(=O)c4ccc(F)cn4)ccc3F)COC[C@@H]2CS1,x,x,-26.7%,x,-19.5%,x
CC[C@@]1(O)C[C@H](O[C@H]2C[C@H](N(C)C)[C@H](O[C@H]3C[C@H](O)[C@H](O[C@H]4CCC(=O)[C@H](C)O4)[C@H](C)O3)[C@H](C)O2)c2c(cc3c(c2O)C(=O)c2c(O)cccc2C3=O)[C@@H]1C(=O)OC,x,x,-25.1%,x,-1.9%,x
CNc1nc(-c2ccc3c(N)n[nH]c3c2)cc(N2C[C@@H](C(=O)NC3CCCCC3)CC[C@@H]2C)n1,x,x,-25.5%,x,-18.4%,x
SMILES,DRV1 agonist,B2AR arrestin ag,HTT-AS promoter,GALK inh,HTT promoter inh,PTAP-TSG101 blk
Cc1cnc(CNC(=O)c2c(=O)c3ccc(N4CCCN(C)CC4)nc3n3c2sc2ccccc23)cn1,x,x,-23.0%[25.1 µM],x,-11.7%[25.2 µM],x
COc1cccc(C(=O)NCC(c2ccc3c(c2)OCO3)N2CCOCC2)c1 (stereo not drawn),-20.1,i,-14.3%,2.4%,-4.5%,i
COc1cccc(NC(=O)C(=O)NCC(c2ccc3c(c2)OCO3)N2CCOCC2)c1 (stereo not drawn),-9.7,i,4.47µM*,-0.8%,92.9%,i
Oc1cc(-c2nc(-c3ccccc3)[nH]c2-c2ccncc2)ccc1Cl,x,x,-24.7%,x,u,x
CCN1CCC(n2cc(CNc3cc(Cl)c4ncc(C#N)c(Nc5ccc(F)c(Cl)c5)c4c3)nn2)CC1,x,x,-2.0%,x,6.9%,x
O=c1ccn([C@@H]2O[C@H](CO)[C@H](O)[C@@H]2F)c(=O)[nH]1,x,x,-32.1%,x,u,x
Cc1ccc(C)c(Nc2nn3c(=O)c4cc5c(cc4nc3s2)OCO5)c1,63.3*,i,14.3%,5.2%,15.1%,i
Cc1ccc(CCNC(=O)c2ccc3nc(N4CCC(C)CC4)sc3c2)cc1,-9.0,i,-73.1%,-1.2%,0.355µM*,i
S=C(NCc1ccc2c(c1)OCO2)N1CCN(c2ncnc3c2oc2ccccc23)CC1,x,x,-16.3%[116 µM],x,u,x
CCN1CCN(C(=O)N[C@H](C(=O)N[C@@H]2C(=O)N3C(C(=O)O)=C(CSc4nnnn4C)CS[C@@H]23)c2ccc(O)cc2)C(=O)C1=O,x,x,2.4%[19.1 µM],x,1.2%[19.1 µM],x
Cc1ccc2nc(N3CCN(C(=O)C4CC4)CC3)sc2c1,-5.0,i,u,-1.3%,43.7%,i
CC1CCN(c2nc3ccc(C(=O)NCc4ccc(Cl)cc4)cc3s2)CC1,-19.2,i,-78.7%,2.9%,0.251µM*,i
Cn1nc(-c2ccc(C(=O)Nc3ccc(OC(F)(F)F)cc3)cc2)c2ccccc2c1=O,14.8,i,-46.7%,-0.2%,10µM*,i
CCCCc1ccc(NS(=O)(=O)c2cc3c4c(c2)CC(=O)N4CCC3)cc1,104.6*,i,-35.4%,3.2%,u,i
C[C@](Cc1c[nH]c2ccccc12)(NC(=O)OC1C2CC3CC(C2)CC1C3)C(=O)NC[C@H](NC(=O)CCC(=O)O)c1ccccc1 (stereo partly drawn),x,x,-12.4%,x,26.3%,x
CC(C)(O)c1cc2nc(-c3cnc(N)nc3)nc(N3CCOCC3)c2s1,x,x,-50.7%,x,u,x
COCCn1ccc2c(OCC(=O)Nc3cccc(OC)c3)cccc2c1=O,72.7*,i,-18.9%,-2.1%,0.0%,i
CNC(=O)COc1ccc(NC(=O)c2ccc(-c3nn(C)c(=O)c4ccccc34)cc2)cc1,25.4,i,-12.6%,5.7%,-11.1%,i
